According to PubChem BioAssay (NCI):
Compounds without any hit were thinned out: in the full panel of roughly 83,000, 20% have a hit.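 How to read the values: 0–100, growth inhibition (40 = 60% inhibited); 0, no net growth; -100 to 0, cell death (-40 = 40% of starting cells died; -100 = all dead).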 Activity calls are given as the source filed them. How the source made its calls: active means growth percent below 10; inactive means the rest.

What was measured:
Assay in all cases: NCI-60 one-dose screen, 48 h (100 = growth as untreated, 0 = no growth, -100 = all killed)
HCT-15 colon = settings: 10 µM unless noted
HT29 colon = settings: 10 µM unless noted
SNB-75 CNS = settings: 10 µM unless noted
SNB-19 CNS = settings: 10 µM unless noted
U251 CNS = settings: 10 µM unless noted
PC-3 prostate = settings: 10 µM unless noted
SK-MEL-5 melanoma = settings: 10 µM unless noted
UACC-62 melanoma = settings: 10 µM unless noted
LOX IMVI melanoma = settings: 10 µM
SK-MEL-28 melanoma = settings: 10 µM unless noted

Measured: growth

ClCC(Cl)C1CCC(Cl)C(Cl)C1 (stereo unspecified)
inactive: HCT-15 colon 99% | HT29 colon 103% | SNB-75 CNS 89.6% | SNB-19 CNS 99.8% | U251 CNS 99.6% | PC-3 prostate 102% | SK-MEL-5 melanoma 105% | UACC-62 melanoma 103% | LOX IMVI melanoma 95.9% | SK-MEL-28 melanoma 103%

Cn1c(=O)c2[nH]c(CC(=O)O)nc2n(C)c1=O
inactive: HCT-15 colon 107% | HT29 colon 101% | SNB-75 CNS 98.1% | SNB-19 CNS 100% | U251 CNS 103% | PC-3 prostate 96.8% | SK-MEL-5 melanoma 106% | UACC-62 melanoma 108% | LOX IMVI melanoma 101% | SK-MEL-28 melanoma 101%

S=C=Nc1ccc2ccccc2c1
inactive: HCT-15 colon 96.6% | HT29 colon 105% | SNB-75 CNS 94.5% | SNB-19 CNS 101% | U251 CNS 97.8% | PC-3 prostate 102% | SK-MEL-5 melanoma 106% | UACC-62 melanoma 102% | LOX IMVI melanoma 94.2% | SK-MEL-28 melanoma 111%

O=C1Nc2ccccc2/C1=C\c1ccccc1O
inactive: HCT-15 colon 93.3% | HT29 colon 116% | SNB-75 CNS 64.9% | SNB-19 CNS 101% | U251 CNS 93.5% | PC-3 prostate 96.8% | SK-MEL-5 melanoma 92.6% | UACC-62 melanoma 80.5% | LOX IMVI melanoma 84.8% | SK-MEL-28 melanoma 97%

O=C(NC1CCCCC1)c1ccc(Cl)cc1
inactive: HCT-15 colon 108% | HT29 colon 101% | SNB-75 CNS 90% | SNB-19 CNS 101% | U251 CNS 98.6% | PC-3 prostate 102% | SK-MEL-5 melanoma 101% | UACC-62 melanoma 97.6% | LOX IMVI melanoma 97.4% | SK-MEL-28 melanoma 112%

Cc1ccc(NCN2C(=O)c3ccccc3C2=O)c(C)n1
inactive: HCT-15 colon 115% | HT29 colon 104% | SNB-75 CNS 116% | SNB-19 CNS 113% | U251 CNS 103% | PC-3 prostate 101% | SK-MEL-5 melanoma 100% | UACC-62 melanoma 109% | LOX IMVI melanoma 104% | SK-MEL-28 melanoma 116%

CCOC(=O)c1ccc(NC(C)=O)o1
inactive: HCT-15 colon 106% | HT29 colon 102% | SNB-75 CNS 94.3% | SNB-19 CNS 97.1% | U251 CNS 94.1% | PC-3 prostate 95.8% | SK-MEL-5 melanoma 97.9% | UACC-62 melanoma 90.4% | LOX IMVI melanoma 95.4% | SK-MEL-28 melanoma 118%

C=CCC(O)C=C (stereo unspecified)
inactive: HCT-15 colon 101% | HT29 colon 110% | SNB-75 CNS 99.3% | SNB-19 CNS 101% | U251 CNS 102% | PC-3 prostate 101% | SK-MEL-5 melanoma 102% | UACC-62 melanoma 104% | LOX IMVI melanoma 97.3% | SK-MEL-28 melanoma 105%

O=Cc1ccc(F)cc1
inactive: HCT-15 colon 93.4% | HT29 colon 103% | SNB-75 CNS 90.3% | SNB-19 CNS 103% | U251 CNS 101% | PC-3 prostate 101% | SK-MEL-5 melanoma 99.8% | UACC-62 melanoma 102% | LOX IMVI melanoma 101% | SK-MEL-28 melanoma 102%

COC(=O)c1ccccc1C(=O)c1c(C)cc(C)cc1C
inactive: HCT-15 colon 101% | HT29 colon 93.8% | SNB-75 CNS 96.5% | SNB-19 CNS 103% | U251 CNS 91.2% | PC-3 prostate 90% | SK-MEL-5 melanoma 101% | UACC-62 melanoma 92.5% | LOX IMVI melanoma 102% | SK-MEL-28 melanoma 94.9%

O=C(NCc1ccccc1)/C(=C/c1ccccc1)NC(=O)c1ccccc1
inactive: HCT-15 colon 106% | HT29 colon 92.9% | SNB-75 CNS 98.1% | SNB-19 CNS 97.1% | U251 CNS 93.4% | PC-3 prostate 88.5% | SK-MEL-5 melanoma 97.5% | UACC-62 melanoma 93.5% | LOX IMVI melanoma 98.3% | SK-MEL-28 melanoma 117%

NC(=S)N/N=C/c1ccc(Cl)cc1
inactive: HCT-15 colon 103% | HT29 colon 108% | SNB-75 CNS 103% | SNB-19 CNS 107% | U251 CNS 99.7% | PC-3 prostate 99.6% | SK-MEL-5 melanoma 99.1% | UACC-62 melanoma 109% | LOX IMVI melanoma 99.1% | SK-MEL-28 melanoma 107%

Cc1cccnc1NC1OC(=O)c2ccccc21 (stereo unspecified)
inactive: HCT-15 colon 96.7% | HT29 colon 104% | SNB-75 CNS 96.5% | SNB-19 CNS 101% | U251 CNS 101% | PC-3 prostate 114% | SK-MEL-5 melanoma 105% | UACC-62 melanoma 96.6% | LOX IMVI melanoma 94.9% | SK-MEL-28 melanoma 112%

Clc1ccc(/C=C/c2ccccn2)cc1
inactive: HCT-15 colon 89.5% | HT29 colon 111% | SNB-75 CNS 72.5% | SNB-19 CNS 96.3% | U251 CNS 81.1% | PC-3 prostate 81.4% | SK-MEL-5 melanoma 101% | UACC-62 melanoma 106% | LOX IMVI melanoma 98.6% | SK-MEL-28 melanoma 99%

Nc1ncnc(Nc2ccc(C(F)(F)F)cc2)n1
inactive: HCT-15 colon 103% | HT29 colon 103% | SNB-75 CNS 87.5% | SNB-19 CNS 98.8% | U251 CNS 94.2% | PC-3 prostate 89.6% | SK-MEL-5 melanoma 99.6% | UACC-62 melanoma 89.1% | LOX IMVI melanoma 100% | SK-MEL-28 melanoma 104%

CCC(/C=C\C(C)=O)CC
inactive: HCT-15 colon 101% | HT29 colon 107% | SNB-75 CNS 99% | SNB-19 CNS 99.5% | U251 CNS 96.6% | PC-3 prostate 91.3% | SK-MEL-5 melanoma 102% | UACC-62 melanoma 106% | LOX IMVI melanoma 97.4% | SK-MEL-28 melanoma 101%

CC(C)=CCC[C@@H](C)[C@H]1CC[C@@]2(C)C3=C(CC[C@]12C)[C@@]1(C)CC[C@H](O)C(C)(C)[C@@H]1CC3
inactive: HCT-15 colon 97.9% | HT29 colon 90.1% | SNB-75 CNS 92.7% | SNB-19 CNS 105% | U251 CNS 99.2% | PC-3 prostate 101% | SK-MEL-5 melanoma 104% | UACC-62 melanoma 101% | LOX IMVI melanoma 103% | SK-MEL-28 melanoma 104%

O=c1cc(C(F)(F)F)[nH]c(=S)[nH]1
inactive: HCT-15 colon 103% | HT29 colon 108% | SNB-75 CNS 102% | SNB-19 CNS 94.4% | U251 CNS 101% | PC-3 prostate 116% | SK-MEL-5 melanoma 98.7% | UACC-62 melanoma 99.5% | SK-MEL-28 melanoma 105%

CC(c1ccccc1)N1C(=O)CSC1=S (stereo unspecified)
active: HCT-15 colon 9.14% | HT29 colon 1.08%
inactive: SNB-75 CNS 19.9% | SNB-19 CNS 104% | U251 CNS 17.3% | PC-3 prostate 45.2% | SK-MEL-5 melanoma 34.8% | UACC-62 melanoma 34.5% | LOX IMVI melanoma 16.1% | SK-MEL-28 melanoma 46.9%

O=C(Nc1c(Cl)cc(Cl)cc1Cl)ON=C1CCCCC1
inactive: HCT-15 colon 102% | HT29 colon 104% | SNB-75 CNS 94.4% | SNB-19 CNS 108% | U251 CNS 104% | PC-3 prostate 114% | SK-MEL-5 melanoma 101% | UACC-62 melanoma 98.7% | SK-MEL-28 melanoma 106%

Nc1nc(N)nc(N2CCCCC2)n1
inactive: HCT-15 colon 107% | HT29 colon 98.2% | SNB-75 CNS 118% | SNB-19 CNS 115% | U251 CNS 101% | PC-3 prostate 99.5% | SK-MEL-5 melanoma 100% | UACC-62 melanoma 104% | LOX IMVI melanoma 104% | SK-MEL-28 melanoma 114%

N#Cc1ccc(OC(=O)Nc2c(Cl)cc(Cl)cc2Cl)cc1
inactive: HCT-15 colon 107% | HT29 colon 104% | SNB-75 CNS 127% | SNB-19 CNS 99.5% | U251 CNS 104% | PC-3 prostate 99.5% | SK-MEL-5 melanoma 97.2% | UACC-62 melanoma 102% | SK-MEL-28 melanoma 104%

c1cc(CNCCNCc2ccncc2)ccn1
inactive: HCT-15 colon 110% | HT29 colon 109% | SNB-75 CNS 92.5% | SNB-19 CNS 104% | U251 CNS 101% | PC-3 prostate 92.1% | SK-MEL-5 melanoma 107% | UACC-62 melanoma 101% | SK-MEL-28 melanoma 101%

C1CCc2onc(-c3noc4c3CCCCC4)c2CC1
inactive: HCT-15 colon 103% | HT29 colon 103% | SNB-75 CNS 112% | SNB-19 CNS 98% | U251 CNS 107% | PC-3 prostate 102% | SK-MEL-5 melanoma 101% | UACC-62 melanoma 102% | SK-MEL-28 melanoma 112%

CN(C)c1ccc(/C=C/C(=O)c2ccc(NC(N)=O)cc2)cc1
inactive: HCT-15 colon 84.9% | HT29 colon 95.2% | SNB-75 CNS 67.4% | SNB-19 CNS 80.1% | U251 CNS 69% | PC-3 prostate 98.4% | SK-MEL-5 melanoma 97.6% | UACC-62 melanoma 92.2% | SK-MEL-28 melanoma 104%

COc1cccc(N=CNc2cccc(OC)c2)c1
inactive: HCT-15 colon 85.2% | HT29 colon 99.6% | SNB-75 CNS 90.8% | SNB-19 CNS 103% | U251 CNS 95.9% | PC-3 prostate 84.2% | SK-MEL-5 melanoma 99% | UACC-62 melanoma 56.4% | SK-MEL-28 melanoma 106%

Cn1c(=O)[nH]c2ccccc2c1=O
inactive: HCT-15 colon 101% | HT29 colon 98.4% | SNB-75 CNS 91% | SNB-19 CNS 94.3% | U251 CNS 93.6% | PC-3 prostate 130% | SK-MEL-5 melanoma 101% | UACC-62 melanoma 102% | SK-MEL-28 melanoma 117%

COc1ccc(Br)c(C=O)c1
inactive: HCT-15 colon 26.8% | HT29 colon 76.3% | SNB-75 CNS 54.8% | SNB-19 CNS 74.8% | U251 CNS 39.1% | PC-3 prostate 71.7% | SK-MEL-5 melanoma 81.8% | UACC-62 melanoma 63.8% | SK-MEL-28 melanoma 86%

CC(=O)C1C(=O)C(=O)N(c2ccc(Cl)c(Cl)c2)C1=O (stereo unspecified)
inactive: HCT-15 colon 93.8% | HT29 colon 107% | SNB-75 CNS 78.3% | SNB-19 CNS 107% | U251 CNS 101% | PC-3 prostate 96.9% | SK-MEL-5 melanoma 107% | UACC-62 melanoma 101% | LOX IMVI melanoma 94.4% | SK-MEL-28 melanoma 103%
